Screening results as filed in PubChem.
Hits are enriched below; roughly 20% of the tested compounds scored in any of these assays.
Pf growth 96h – inhibits malaria parasite growth, 96 h | hit rate 6.9% among 320,000 | Potency, µM (series often up to 28.7 µM), hits mostly inhibitors | P. falciparum luciferase reporter growth, 96 h
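Infected RBCs, 2% Hct / 0.05% parasitemia final; luciferase-reporter P. falciparum; cpd 96 h, 37 C, 5% CO2; luciferase detection reagent; luminescence.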
Shiga inhibitor – inhibitors of Shiga toxin in Vero cells; hit rate 9.2% among 290,000; Vero cells, Shiga toxin protein synthesis inhibition reporter; AID 2315; inhibition, % at 38.7 µM; in the data active means inhibition mostly above about 28%, no sharp cut-off; inactive means mostly below about 43%
CHX counter – affects cycloheximide protein synthesis inhibition readout, counter-screen | hit rate 12% among 300,000 | cell reporter, cycloheximide protein synthesis inhibition counterscreen | max response, %; in the data active means max response mostly above about 13%, no sharp cut-off; inactive means mostly below about 14%; further: read at 38.3 µM for the half of the compounds with a filed dose
HCMV antiviral – inhibitors of human cytomegalovirus | HFF cells, HCMV-luciferase reporter, 72 h; active compounds read low | activity change, negative = inhibition, % at 57.5 µM | hit rate 4.5% among 410,000 | AID 1259415; in the data active means activity change below about -60%; inconclusive means no clear call, values can overlap the other calls; inactive means above about -39%
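Human foreskin fibroblasts infected with luciferase-reporter HCMV at MOI 1 PFU/cell, compounds at two doses. Luciferase measured 72 h post infection; normalized to buffer-only basal and Salinomycin (10uM) controls.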
Pf growth 48h – P. falciparum growth inhibition at 48 hours (one generation); hit rate 5.9% among 310,000; AID 504832; Potency, µM (highest dose often 28.7 µM), usual class: inhibitors; P. falciparum luciferase growth in erythrocytes, 48 h
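Firefly luciferase activity from engineered P. falciparum reports growth; inhibitors lower the luminescent signal. Cultures contained 2% hematocrit erythrocytes at 0.1% final parasitemia.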
Large screens that a line does not name were inactive. Unless noted, the call rests on the fitted dose curve; in most records, active means well fitted inhibition curve with a large enough effect; inconclusive means small, poorly fitted or top-dose-only effect, or another doubt; inactive means no such curve, though single readings can be large or run the other way.

COc1ccc(OCCSc2nc(N)cc(N)n2)cc1	Shiga inhibitor 101, CHX counter 49 (no result: Pf growth 48h)
COc1cccc(-c2csc(N3CCN(C(=O)Nc4ccccc4Cl)CC3)n2)c1	CHX counter 9.5
O=C(N/N=C/c1c(O)ccc2ccccc12)C(=O)N1CCCC1	HCMV antiviral -75 (no result: Pf growth 96h, Shiga inhibitor, CHX counter, Pf growth 48h)
CCn1c(SCC(=O)c2c(N)n(C3CC3)c(=O)[nH]c2=O)nnc1-c1ccoc1C	Pf growth 96h inconclusive, Pf growth 48h inconclusive (no result: Shiga inhibitor, CHX counter)
O=C(Nc1ccc(Cl)c(Cl)c1)c1ccccc1	none (no result: Shiga inhibitor, CHX counter)
Cc1c(/C=N/Nc2ccc(C(=O)O)cc2)c2ccccc2n1C	CHX counter 42
COc1ccc(CNn2c(-c3cccc(C)c3)nc3ccccc3c2=O)cc1OC	Pf growth 96h 12µM, HCMV antiviral inconclusive (no result: Pf growth 48h)
CCOC(=O)C1=C(c2ccccc2)NC(SC)=C(C#N)C1c1cccnc1 (stereo not drawn)	Pf growth 96h 11.7µM, Pf growth 48h inconclusive
COc1ccc(Nc2nnc(SCC(=O)N(CC(C)C)C3CCS(=O)(=O)C3)s2)cc1 (stereo not drawn)	none (no result: Pf growth 96h, Shiga inhibitor, CHX counter, Pf growth 48h)
O=C(Nc1cccnc1)Nc1ccc(F)c(Cl)c1	CHX counter 15, Pf growth 48h inconclusive
Cn1c(=O)oc2cc(S(=O)(=O)NCCC(=O)NCc3ccc(F)cc3)ccc21	Pf growth 96h 13µM
O=C(Cn1cccc(C(F)(F)F)c1=O)c1ccc(Cl)cc1	Pf growth 96h inconclusive, Pf growth 48h inconclusive
Cc1ccc(Cn2cc(S(=O)(=O)c3ccc(C(C)C)cc3)c(=O)c3cc4c(cc32)OCO4)cc1	Pf growth 96h 3.29µM, Pf growth 48h 9.28µM
Cc1[nH]nc2c1-c1nc3ccccc3nc1C(C)(C)C2	HCMV antiviral -74 (no result: Pf growth 48h)
COc1ccc(NC(=O)c2cccc(N3CCCS3(=O)=O)c2)cc1	none (no result: Pf growth 96h, Shiga inhibitor, CHX counter, Pf growth 48h)
Cc1cc(N/N=C/c2ccccc2)nc(N2CCOCC2)n1	CHX counter 19
CCCCCCSc1nnc(N)s1	none
CCc1nc(NCc2ccccc2)c(C#N)c2c1CCCC2	Pf growth 96h inconclusive, HCMV antiviral inconclusive, Pf growth 48h 10µM
Cc1nnc2ccc(-c3cccc(NS(=O)(=O)c4ccccc4Cl)c3)nn12	Pf growth 96h inconclusive, Pf growth 48h 12µM (no result: Shiga inhibitor, CHX counter)
COc1ccc(OC)c(-n2c(SCC(=O)N3CCc4ccccc43)nc3c(c2=O)SCC3)c1	Pf growth 96h 2.3µM, Pf growth 48h inconclusive (no result: HCMV antiviral)
CCCCCCCSc1nnc(N)s1	Shiga inhibitor 43.9, CHX counter 14.4
O=C(CN1CCN(C(=O)c2ccc(OCc3cn4ccccc4n3)cc2)CC1)Nc1cccc(F)c1	none (no result: Pf growth 96h, Shiga inhibitor, CHX counter, Pf growth 48h)
CCOC(=O)c1c(C)[nH]c(CCC(=O)NCc2cc(Br)ccc2OC)c1C	none (no result: Pf growth 96h, Shiga inhibitor, CHX counter, Pf growth 48h)
CC1CCCCC1NC(=O)c1ccc(CNc2c(N3CCCC3)c(=O)c2=O)cc1 (stereo not drawn)	Pf growth 96h 8.28µM
COc1ccccc1CNn1c(-c2cccc(C)c2)nc2ccccc2c1=O	Pf growth 96h 12µM (no result: Pf growth 48h)
CN(C)c1ccc(P(=O)(CC(=O)N/N=C/c2ccc(C#N)cc2)OCCCl)cc1 (stereo not drawn)	none
Cc1cc(OC(C)C(=O)N2CCC(c3nc4ccccc4o3)CC2)ccc1Cl (stereo not drawn)	none (no result: Pf growth 96h, Shiga inhibitor, CHX counter, Pf growth 48h)
Cc1cccc2c(N=Nc3ccccc3)c(O)[nH]c12	Shiga inhibitor 57, CHX counter 65
O=C(CS(=O)(=O)c1ccccc1)Nc1nc(-c2ccccc2)cs1	none
Cc1ccc(C(=O)N/C(=C\c2sccc2C)C(=O)NCCCN2CCOCC2)cc1	Pf growth 96h inconclusive
COc1ccc(/C(C)=N/NC(=O)CNC(=O)/C=C\c2ccccc2)c(OC)c1	HCMV antiviral -86
Cc1ccc(C(=O)NC(=S)N2CCN(c3ccccc3F)CC2)cc1	Shiga inhibitor 35
CC(C)c1ccc(Nc2cc(C(=O)NC3CCCCC3)c3ccccc3n2)cc1	none (no result: Pf growth 96h, Shiga inhibitor, CHX counter, Pf growth 48h)
CSC(=NNC(=O)c1ccc(O)cc1)SC	Shiga inhibitor 42 (no result: Pf growth 48h)
CC(C)CNC(=O)c1cccc(NC(=O)c2ccc(Cl)c([N+](=O)[O-])c2)c1	none
Cc1cc(C)c(NC(=O)Cn2c(=O)oc3cc(S(=O)(=O)N4CCCCCC4)ccc32)c(C)c1	HCMV antiviral -70 (no result: Pf growth 96h, Shiga inhibitor, CHX counter, Pf growth 48h)
COc1ccc(CCn2c(-c3cc([N+](=O)[O-])cc([N+](=O)[O-])c3)nc3nc4ccccc4nc32)cc1	Pf growth 96h 0.74µM, Pf growth 48h inconclusive
CCCC(=O)Nc1cc2nn(-c3ccc(OC)cc3)nc2cc1C	none (no result: Pf growth 96h, Shiga inhibitor, CHX counter, Pf growth 48h)
COc1cc(OC)c(NC(=O)NNC(=O)C(=O)NC2CC2)cc1Cl	none (no result: Pf growth 96h, Shiga inhibitor, CHX counter, Pf growth 48h)
CC(=Nc1ccccc1N)c1c(O)n(C)c(=O)[nH]c1=O	Pf growth 96h inconclusive, Shiga inhibitor 76, CHX counter 50, HCMV antiviral inconclusive
O=c1c2ccccc2nc(-c2ccco2)n1Cc1ccccc1	Pf growth 96h inconclusive, Shiga inhibitor 130, CHX counter 57
Cc1ccc(-n2ncc3c(N(C)C)ncnc32)cc1Cl	none (no result: Pf growth 96h, Shiga inhibitor, CHX counter, Pf growth 48h)
CCOC(=O)C1CCN(C(c2cccnc2)c2c(NC(=O)c3ccco3)sc(C)c2C)CC1 (stereo not drawn)	CHX counter 21, HCMV antiviral -97, Pf growth 48h 0.29µM
CCOC(=O)CSc1nc2c(c(=O)[nH]1)C(C)(CC)Cc1ccccc1-2 (stereo not drawn)	none
Cc1cc(O)c(C(c2ccccc2)N2CCN(c3ccccc3)CC2)c(=O)n1Cc1ccco1 (stereo not drawn)	none (no result: Pf growth 96h, Shiga inhibitor, CHX counter, Pf growth 48h)
Cc1ccc2nc(N(Cc3cccnc3)C(=O)c3cccs3)sc2c1	none (no result: Pf growth 96h, Shiga inhibitor, CHX counter, Pf growth 48h)
CC(=O)c1c(C)nc2sc3c(=N)n(N)cnc3c2c1-c1ccc(Cl)cc1	Pf growth 96h 13µM, HCMV antiviral inconclusive, Pf growth 48h inconclusive
CCc1ccccc1N1C(=O)N(Cc2cc(=O)n3ccccc3n2)c2ccccc2S1(=O)=O	none (no result: Pf growth 96h, Shiga inhibitor, CHX counter, Pf growth 48h)
CC(/C=C/c1ccccc1)=N\NC(=O)CNC(=O)c1ccccc1Cl	CHX counter 10
CCc1ccc(N/C(SCc2cccc(F)c2)=C(/C#N)C(=O)NCc2ccco2)cc1	CHX counter 21, Pf growth 48h inconclusive
COc1ccc(C2N(S(=O)(=O)c3ccccc3)CCN2S(=O)(=O)c2ccc(C)cc2)cc1 (stereo not drawn)	Pf growth 96h 9.3µM (no result: Pf growth 48h)
CCC(Sc1nnc(C)c(=O)[nH]1)C(=O)Nc1cccc2ccccc12 (stereo not drawn)	none
CCOC(=O)C1C(=O)C=C(c2ccc(C)cc2)CC1c1ccco1 (stereo not drawn)	Shiga inhibitor 54, CHX counter 21, Pf growth 48h inconclusive
Cc1ccc(NC(=O)CCC(=O)OCC(=O)c2ccc(Oc3ccc([N+](=O)[O-])cc3)cc2)c(C)c1	Pf growth 96h inconclusive
Cc1ccc2[nH]c(C)c([N+](=O)[O-])c2c1	none (no result: Pf growth 96h, Shiga inhibitor, CHX counter, Pf growth 48h)
Cc1ccccc1CC(=O)c1ccc(O)c(C)c1O	Pf growth 96h inconclusive, Pf growth 48h inconclusive
NNC(=O)c1csc(-c2ccc(C(F)(F)F)cc2Cl)n1	none
COCCN1CCN(Cc2nc(C3(c4ccc(C)cc4)CCCC3)no2)CC1	Pf growth 96h 10µM
CCCCCCN(C(=O)CCCCCN1C(=O)NC(c2cccc([N+](=O)[O-])c2)C(C(=O)OCc2ccccc2)=C1C)C(C(=O)NCCCC)c1ccc(OCC(=O)OC)c(C(=O)OC)c1 (stereo not drawn)	Pf growth 96h 5.22µM, HCMV antiviral -73.9, Pf growth 48h inconclusive
CCC(CC)NC(=O)Nc1ccc(F)c(Cl)c1	none
